Screens: PubChem BioAssay, several laboratories
Compounds with a hit are over-represented: about 3.5% of the library has one in this group of screens.
HSP90 refold inh = blocks HSP90-mediated luciferase refolding in reticulocyte lysate. Rabbit reticulocyte lysate, luciferase refolding luminescence, 3 h. inhibition, % at 5.6 µM. 0.91% of 290,000 active. AID 1789;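 active = inhibition above the screen-wide mean plus 3 SD, computed separately per campaign, cut at about 16% in these data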;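 also: inhibitors lower the luminescence because luciferase stays unfolded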
PPC-1+TRAIL kill = compounds killing PPC-1 cancer cells with TRAIL present (potentiator screen, no TRAIL-free arm). PPC-1 cells + TRAIL, ATPLite viability luminescence. cell killing (% activity), % at 4 µM or 5 µM. 0.41% of 220,000 active;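 active = cell killing above 50% in the first pass at 4 µM, then a duplicate retest at 5 µM averaging 50% or more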
TWEAK Fn14 block = blocks TWEAK-Fn14 interaction in a reporter cell assay | TWEAK-stimulated Fn14 reporter cells, luciferase luminescence, 8 h | inhibition, % at 10 µM | 2% of 360,000 active; in the data active = inhibition above about 50%
TROY signal inh = TROY signaling inhibition; Q293 LMP1-TROYcd NF-kB luciferase reporter, 4 h; inhibition, % at 10 µM; 0.98% of 360,000 active; AID 1347056;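 active = compounds whose plate-normalised and pattern-corrected inhibition of the luciferase reporter signal at the single screening dose is 50% or more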
C8 TRAIL sens = sensitizes caspase-8 expressing cells to TRAIL; NB7+C8 cells + TRAIL, ATPlite viability luminescence; inhibition (viability loss, TRAIL sensitization), % at 10 µM; 1% of 360,000 active;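 active = compounds causing at least 50% loss of cell viability in the single-dose screen, relative to plate controls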
Platelet DG rel = modulates dense granule release in human platelets; human platelet-rich plasma, SFLLRN dense granule ATP release, luminescence; inhibition, %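 (compounds screened at 7.5 µM in platelet-rich plasma)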; 0.22% of 300,000 active;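 active = mean replicate score, as percent of positive control, at or above 50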
Large screens that a line does not name were inactive.

CC(C)C[C@@H](CO)N(Cc1ccccc1)S(=O)(=O)N(Cc1ccccc1)[C@H](CO)CC(C)C	TROY signal inh 52.4 (no result: HSP90 refold inh, PPC-1+TRAIL kill, Platelet DG rel)
CSCCC(NC(C)=O)C(=O)Oc1ccc2c3c(c(=O)oc2c1)CCCC3 (centres undefined)	none (no result: Platelet DG rel)
COc1ccc(-c2cc(=O)oc3cc(OCC(C)=O)ccc23)cc1	none
CCOC(=O)c1cc2c(=O)n3cccc(C)c3nc2n(CCOC)c1=NC(C)=O	none
COc1ccc(S(=O)(=O)N(Cc2ccccc2)c2ccccc2C(=O)N2CCOCC2)cc1	TWEAK Fn14 block 94 (no result: PPC-1+TRAIL kill)
Cc1ccc(OC(F)F)c(NC(=O)Nc2cccc(C(F)(F)F)c2)c1	TWEAK Fn14 block 75.3
COc1ccc(C2C(C(=O)c3ccccc3)=C(C)Nc3nc4ccccc4n32)c(OC)c1 (centres undefined)	TWEAK Fn14 block 76, TROY signal inh 53
COc1ccc(NC(=O)Cc2cccc3ccccc23)cc1	none (no result: PPC-1+TRAIL kill)
Cc1c(/C=N/NC(=O)c2ccc(O)cc2)c2ccccn2c1C(=O)c1ccc(F)cc1	TWEAK Fn14 block 53.6
O=C(COC(=O)c1ccc(O)cc1O)Nc1ccc2ccccc2c1	none (no result: HSP90 refold inh, PPC-1+TRAIL kill, Platelet DG rel)
Cc1cc(/C=C2\SC(=S)N(Cc3ccco3)C2=O)c(C)n1-c1ccccc1	TWEAK Fn14 block 62
C#CC1(NC(=S)Nc2cccc(OC)c2)CCCCC1	none (no result: HSP90 refold inh, PPC-1+TRAIL kill, Platelet DG rel)
Cc1oc2cc3c(C(=O)N4CCN(c5ccccc5)CC4)c(C)oc3cc2c1C(=O)N1CCN(c2ccccc2)CC1	none (no result: PPC-1+TRAIL kill, TWEAK Fn14 block, TROY signal inh, C8 TRAIL sens, Platelet DG rel)
O=C(CCCn1cnc([N+](=O)[O-])n1)Nc1cccc(Cl)c1Cl	none
CC(=O)c1cnn(-c2ccc(Cl)c(Cl)c2Cl)c1C	none
CC(=O)c1cccc(NC(=O)Cn2cc3c(n2)CCCC3)c1	none
O=C(CSc1nc2ccccc2o1)Nc1ccc(N2CCOCC2)c(Cl)c1	TROY signal inh 52
Nc1ncnc2oc(-c3ccco3)c(-c3ccco3)c12	TWEAK Fn14 block 76
COc1ccc(Cl)cc1C(=O)NNC(=S)NC(=O)c1ccc(F)c(F)c1	none (no result: PPC-1+TRAIL kill, Platelet DG rel)
O=C(Nc1ccc2c(c1)OCCO2)C(c1cc2ccccc2o1)N1CCN(C/C=C/c2ccccc2)CC1 (centres undefined)	TWEAK Fn14 block 86, TROY signal inh 83 (no result: HSP90 refold inh, PPC-1+TRAIL kill, Platelet DG rel)
CSc1ccc(/C=N/NC(=O)c2ccc(-n3cnnn3)cc2)cc1	TWEAK Fn14 block 55 (no result: HSP90 refold inh, PPC-1+TRAIL kill, Platelet DG rel)
CCOC(=O)C(CC)(CC)C(=O)/C=C/c1cccc(Br)c1	TWEAK Fn14 block 59.4 (no result: PPC-1+TRAIL kill)
O=C(Nc1ccc2c(c1)OCCO2)c1ccc(Br)c(S(=O)(=O)N2CCOCC2)c1	TWEAK Fn14 block 82.3, TROY signal inh 61.5 (no result: Platelet DG rel)
C=CCN1C(=O)N(CC=C)c2cccc3cccc1c23	TROY signal inh 65.5 (no result: PPC-1+TRAIL kill)
CC1(C)c2ccccc2C(=O)c2ccccc21	none (no result: HSP90 refold inh, PPC-1+TRAIL kill, Platelet DG rel)
CC1(O)CC(C)(C)C(C#N)C(=O)N1 (centres undefined)	none (no result: HSP90 refold inh, PPC-1+TRAIL kill, Platelet DG rel)
Cc1cc(C)c(OCC(=O)Nc2cccc(NC(=O)c3ccco3)c2)c(Br)c1	TWEAK Fn14 block 56
CC(=O)Oc1cc(O)c2c(=O)c(OC(C)=O)c(-c3ccc(OC(C)=O)c(OC(C)=O)c3)oc2c1	TWEAK Fn14 block 67.9 (no result: HSP90 refold inh, PPC-1+TRAIL kill)
CCCNC(=O)C1(C)CCN(C(=O)c2ccccc2OC)C1 (centres undefined)	none (no result: HSP90 refold inh, PPC-1+TRAIL kill, Platelet DG rel)
O=C(c1ccc(Br)cc1)c1cc2ccc(O)cc2oc1=O	none (no result: PPC-1+TRAIL kill)
CCn1c(Oc2ccccc2F)nc2c1c(=O)n(C)c(=O)n2C	TWEAK Fn14 block 73.1 (no result: PPC-1+TRAIL kill)
O=C(CN1C(=O)NC2(CCCC2)C1=O)N1CCN(c2ccccc2O)CC1	none (no result: HSP90 refold inh, PPC-1+TRAIL kill)
COc1ccc(NC(=S)N2CCc3ccccc32)cc1OC	none (no result: PPC-1+TRAIL kill)
CC(C)(C)OC(=O)C[C@@H]1C/C=C\C[C@H](CC(=O)N[C@H](CO)Cc2ccccc2)C(=O)N2CCC[C@H]2COC1=O	none (no result: HSP90 refold inh, PPC-1+TRAIL kill, Platelet DG rel)
CN(NC(=O)C(C)(C)C)c1nc(-c2ccccc2)nnc1C(F)(F)F	C8 TRAIL sens 56.0
O=C(CSc1nc2ccccc2c(=O)[nH]1)Nc1ccc(C(=O)O)cc1	none
Cc1cccc2nc(CSc3nc4[nH]ncc4c(=O)n3-c3ccccc3Cl)cc(=O)n12	none
Cc1ccc(-n2c(C)cc(C3=NNC(=NC4CC4)SC3)c2C)cc1C	C8 TRAIL sens 64
Brc1ccc(C2=Nn3c(nnc3-c3ccncc3)SC2)cc1	none (no result: PPC-1+TRAIL kill, TWEAK Fn14 block, TROY signal inh, C8 TRAIL sens, Platelet DG rel)
Cn1c(Oc2ccc(F)cc2)c(C=O)c2ccccc21	none
CC1C(=O)Nc2ccccc2N1C(=O)c1ccc(O)cc1 (centres undefined)	none (no result: PPC-1+TRAIL kill)
CCCNC(=O)C1(C)CCCN(C(=O)C2(c3ccc(Cl)cc3)CCCC2)C1 (centres undefined)	none (no result: HSP90 refold inh, PPC-1+TRAIL kill, Platelet DG rel)
Cc1[nH]n(-c2ccccc2)c(=O)c1N=Nc1c(O)cc(S(=O)(=O)N(C)C)c2ccccc12	TWEAK Fn14 block 88, C8 TRAIL sens 58 (no result: HSP90 refold inh, PPC-1+TRAIL kill)
CN(C)/N=C/C=C1\CCC/C(=C\c2ccc(F)c(F)c2)C1=O	TWEAK Fn14 block 87
CCOC(=O)c1cnc(-n2nc(C)cc2C)nc1NC	none
O=C1C=CC2(C=C1)O[C@H](Cc1ccccc1)[C@@H](Cc1ccccc1)O2	TWEAK Fn14 block 107, TROY signal inh 87, C8 TRAIL sens 95 (no result: HSP90 refold inh, PPC-1+TRAIL kill, Platelet DG rel)
Cc1cn(-c2cccnc2)c(C)c1CNC[C@H]1O[C@@H](n2cnc3c(N)ncnc32)[C@H](O)[C@@H]1O	none (no result: HSP90 refold inh, PPC-1+TRAIL kill, Platelet DG rel)
Cc1ccc(S(=O)(=O)Nc2ccccc2C(N)=O)cc1	none
CC(=O)N1CCOc2ccc(S(=O)(=O)NC[C@H]3O[C@@H](n4ccc(N)nc4=O)[C@H](O)[C@@H]3O)cc21	none (no result: HSP90 refold inh, PPC-1+TRAIL kill, Platelet DG rel)
COc1ccc(-c2nn(-c3ccccc3)cc2/C=C2/SC(=S)N(CCC(=O)O)C2=O)c(C)c1	TROY signal inh 61 (no result: PPC-1+TRAIL kill)
CCN1CCN(c2nc(S(=O)(=O)c3ccc(C)cc3)c(Cl)s2)CC1	TROY signal inh 50.6
Cc1cccc2sc(NC(=O)c3ccc(OCC4CCCO4)cc3)nc12 (centres undefined)	TWEAK Fn14 block 85.0
Cc1ccc(-n2nnnc2C(Cl)(Cl)c2nnnn2-c2ccc(C)cc2)cc1	TROY signal inh 60
COc1cccc(CCNC(=O)CCCC(=O)c2ccccc2)c1	none (no result: PPC-1+TRAIL kill)
c1ccc(Oc2ncnc3oc(-c4ccccc4)cc23)cc1	TWEAK Fn14 block 96
C=CCNC(=O)c1ccc(NC(=O)C2=CSCCO2)cc1	HSP90 refold inh 16.7 (no result: PPC-1+TRAIL kill)
CC(C)(C)C(=O)Nc1cc2c3c(c1)CCN3C(=O)CC2	none (no result: PPC-1+TRAIL kill)
COc1ccc(-c2oc3ccc(N4CCOCC4)cc3c2C#CCO)cc1	TWEAK Fn14 block 97, TROY signal inh 54 (no result: HSP90 refold inh, PPC-1+TRAIL kill)
CCCOC(=O)Cn1c(=O)c2cc3c(=O)n(CC(=O)OCCC)c(=O)c3cc2c1=O	TROY signal inh 62
O=C1Nc2ccccc2N(C(=O)c2ccc3ccccc3c2)C1c1nc2ccccc2[nH]1 (centres undefined)	C8 TRAIL sens 58.2 (no result: HSP90 refold inh, PPC-1+TRAIL kill, Platelet DG rel)
C[C@H]1CN([C@@H](C)CO)C(=O)CCCn2nncc2CO[C@@H]1CN(C)C(=O)Nc1cccc2ccccc12	TWEAK Fn14 block 53 (no result: HSP90 refold inh, PPC-1+TRAIL kill, Platelet DG rel)
